Assay results from PMC10338684.

Each substance was assayed against Helicase protein MOM1 (UniProt Q9M658) (assay: mass-spectrometry hit list; affinity purification or IP with mass spectrometry).
Chain of UniProt Q9M658 (Q9M658 whole entry): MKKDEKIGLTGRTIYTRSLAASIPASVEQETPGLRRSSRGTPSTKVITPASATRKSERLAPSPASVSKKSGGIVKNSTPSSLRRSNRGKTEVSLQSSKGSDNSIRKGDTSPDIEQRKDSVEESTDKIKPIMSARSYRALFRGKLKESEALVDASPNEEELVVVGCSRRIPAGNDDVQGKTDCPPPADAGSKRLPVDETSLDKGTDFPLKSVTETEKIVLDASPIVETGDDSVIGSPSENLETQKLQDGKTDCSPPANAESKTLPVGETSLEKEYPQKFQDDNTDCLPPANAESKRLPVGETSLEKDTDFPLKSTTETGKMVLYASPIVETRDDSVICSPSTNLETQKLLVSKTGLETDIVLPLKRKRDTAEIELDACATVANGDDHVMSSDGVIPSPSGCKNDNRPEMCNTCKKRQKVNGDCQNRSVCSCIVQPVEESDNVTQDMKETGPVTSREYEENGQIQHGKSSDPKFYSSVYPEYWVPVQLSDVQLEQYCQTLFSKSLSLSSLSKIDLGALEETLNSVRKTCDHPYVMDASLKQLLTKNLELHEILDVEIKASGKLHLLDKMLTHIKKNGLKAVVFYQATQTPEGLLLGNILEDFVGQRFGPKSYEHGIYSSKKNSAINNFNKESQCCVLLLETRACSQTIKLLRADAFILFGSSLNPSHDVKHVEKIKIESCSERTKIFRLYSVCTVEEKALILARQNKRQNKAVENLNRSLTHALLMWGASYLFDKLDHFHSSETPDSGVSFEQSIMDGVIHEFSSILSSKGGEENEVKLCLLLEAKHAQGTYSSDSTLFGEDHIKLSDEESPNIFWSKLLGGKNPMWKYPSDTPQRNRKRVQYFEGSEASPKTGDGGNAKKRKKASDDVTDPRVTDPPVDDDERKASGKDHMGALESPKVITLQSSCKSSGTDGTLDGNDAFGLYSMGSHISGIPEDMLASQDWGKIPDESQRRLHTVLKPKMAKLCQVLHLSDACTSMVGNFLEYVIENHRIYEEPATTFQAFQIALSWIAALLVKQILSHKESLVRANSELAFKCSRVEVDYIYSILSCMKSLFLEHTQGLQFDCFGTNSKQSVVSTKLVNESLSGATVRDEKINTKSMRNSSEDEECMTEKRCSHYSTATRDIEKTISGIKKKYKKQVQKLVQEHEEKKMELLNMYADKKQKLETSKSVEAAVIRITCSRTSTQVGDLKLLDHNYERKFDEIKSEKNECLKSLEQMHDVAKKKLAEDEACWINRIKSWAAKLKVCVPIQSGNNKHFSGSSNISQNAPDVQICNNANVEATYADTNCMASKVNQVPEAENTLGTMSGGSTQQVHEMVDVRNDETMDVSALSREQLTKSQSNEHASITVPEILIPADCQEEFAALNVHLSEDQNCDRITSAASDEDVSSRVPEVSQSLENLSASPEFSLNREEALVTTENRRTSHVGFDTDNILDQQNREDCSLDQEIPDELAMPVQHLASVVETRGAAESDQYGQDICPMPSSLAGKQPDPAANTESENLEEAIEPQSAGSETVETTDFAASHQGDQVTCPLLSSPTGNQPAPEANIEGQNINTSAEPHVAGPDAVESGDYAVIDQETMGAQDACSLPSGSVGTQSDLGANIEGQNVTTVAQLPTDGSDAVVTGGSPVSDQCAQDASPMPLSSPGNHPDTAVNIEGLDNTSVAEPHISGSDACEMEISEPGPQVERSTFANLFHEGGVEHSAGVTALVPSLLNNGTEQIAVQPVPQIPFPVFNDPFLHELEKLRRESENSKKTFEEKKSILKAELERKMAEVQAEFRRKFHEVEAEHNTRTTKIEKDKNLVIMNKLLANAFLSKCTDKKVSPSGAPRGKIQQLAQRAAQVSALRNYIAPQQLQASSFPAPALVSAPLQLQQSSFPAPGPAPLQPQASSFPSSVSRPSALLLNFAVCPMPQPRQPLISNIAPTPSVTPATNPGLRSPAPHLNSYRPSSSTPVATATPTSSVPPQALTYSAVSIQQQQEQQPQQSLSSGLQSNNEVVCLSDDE

Listed as a hit, yes:
E4 SUMO-protein ligase PIAL1, A0A0A7EPL0
Protein DEFECTIVE IN MERISTEM SILENCING 3, Q94A79
Protein MICRORCHIDIA 1, Q84WV6
Protein RNA-directed DNA methylation 3, F4JW79
Protein MICRORCHIDIA 6, Q56Y74
Lysine-specific demethylase JMJ14, Q8GUI6
PHD finger-containing protein 1, B3H578
E4 SUMO-protein ligase PIAL2, F4JYG0
Structural maintenance of chromosomes flexible hinge domain-containing protein GMI1, F4KFS5
Chromatin structure-remodeling complex protein SYD, F4IHS2
Probable inactive lysine-specific demethylase JMJ19, Q8L7T6
Chromatin remodeling ATPase BRAHMA, Q6EVK6
ASI1-immunoprecipitated protein 3, Q8RXT5
DNA-directed RNA polymerases IV and V subunit 2, Q9LK40
DNA-directed RNA polymerase V subunit 1, Q5D869
